Screens (PubChem BioAssay)
FAS-TE inh: FAS thioesterase domain inhibitors, primary screen, biochemical, fluorescence intensity, uHTS; inhibition, % at 15 µM; 360,000 compounds, 0.67% hits; Fatty acid synthase (Homo sapiens), P49327; recombinant FAS-TE, OMFH fluorogenic substrate, fluorescence endpoint; AID 602261, 2012;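 active = compounds whose normalised, plate-corrected inhibition of enzyme fluorescence in the single-dose primary screen is 50% or more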;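 note: 0% = DMSO with enzyme and 100% = substrate without enzyme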
GRIN3A LBD mod: binders of NR3A ligand-binding domain, primary screen, biophysical, differential scanning fluorimetry, uHTS; Glutamate receptor ionotropic, NMDA 3A (GRIN3A) ligand-binding domain; NR3A LBD differential scanning fluorimetry, Tm shift; 0% = protein alone, 100% = glycine-bound protein; Tm shift relative to glycine control, % at 25 µM; 340,000 compounds, 2.5% hits; AID 1259313, 2017;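 active = melting temperature shift of at least 10% of the positive control shift, at one fixed dose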
ADAM10 inh: human ADAM10 inhibitors, primary screen, biochemical, QFRET, HTS | Disintegrin and metalloproteinase domain-containing protein 10 (Homo sapiens), O14672 | recombinant ADAM10, EDANS/DABCYL FRET peptide cleavage, 3 h | inhibition, % at 7 µM | 370,000 compounds, 0.62% hits | AID 720582, 2013;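 active = inhibition above a per-campaign cutoff equal to the mean of compounds falling between control-based bounds plus 3 SD, cut at about 20% in these data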;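 note: 0% = DMSO wells while the 100% control is not disclosed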
ADAM17 inh: ADAM17 inhibitors, primary screen, biochemical, QFRET; Disintegrin and metalloproteinase domain-containing protein 17 (Homo sapiens), P78536; recombinant ADAM17, EDANS/DABCYL FRET peptide cleavage; 370,000 compounds, 0.83% hits; inhibition, % at 6.95 µM;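 active = inhibition above the mean of compounds lying between control limits plus 3 SD, set per campaign, cut at about 8.5% in these data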;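 note: 0% = DMSO-only wells as the low control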
proKLK7 act: proKLK7 zymogen activators, primary screen, biochemical, fluorescence intensity; Kallikrein-7 (Homo sapiens), P49862; purified proKLK7, EDANS-DABCYL substrate fluorescence; 100% is mature enzyme control, 0% vehicle; activation, % at 7 µM; 370,000 compounds, 0.9% hits; AID 652039, 2013;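 active = activation above the mean of all tested compounds plus 3 SD, computed per campaign excluding outliers beyond control limits, cut at about 13% in these data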
Target sequence (P49862 whole entry, looked up): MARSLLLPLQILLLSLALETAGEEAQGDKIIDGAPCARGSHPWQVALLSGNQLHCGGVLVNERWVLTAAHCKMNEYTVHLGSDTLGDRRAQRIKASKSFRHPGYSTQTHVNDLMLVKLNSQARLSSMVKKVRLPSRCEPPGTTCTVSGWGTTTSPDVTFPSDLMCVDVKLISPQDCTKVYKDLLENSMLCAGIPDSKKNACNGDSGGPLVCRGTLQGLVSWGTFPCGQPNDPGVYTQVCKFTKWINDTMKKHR
proKLK7 act conf: proKLK7 zymogen activators, confirmation, biochemical, fluorescence intensity, triplicate; shares compounds with proKLK7 act; purified proKLK7, EDANS-DABCYL substrate fluorescence; scaled: vehicle 0, mature enzyme 100; activation, % at 7 µM; 3,200 compounds, 68% hits; AID 686949, 2013;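 active = activation, as change over the incubation, above the mean of all tested compounds plus 3 SD, cut at about 13% in these data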
EDANS interfere: EDANS-DABCYL substrate optical interference, artefact control for kallikrein-7 zymogen activator project, biochemical, fluorescence intensity, high throughput. shares compounds with proKLK7 act. no enzyme, 4 h; solvent 0%, active enzyme control 100%. activation, % at 7 µM. 3,200 compounds, 80% hits. AID 686952, 2013;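 active = activation above the all-compound mean plus 3 SD, ignoring values outside control-based bounds, cut at about 4.8% in these data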;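 note: value is the 4 h activation minus the activation read at time zero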
EDANS interf: counter-screen for kallikrein-7 activators: EDANS-DABCYL interference, dose response | EDANS-DABCYL peptide fluorescence interference, no enzyme | EC50, µM | shares compounds with proKLK7 act | 250 compounds, 20% hits;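 active = compounds that raise the fluorescence signal in this interference counterscreen, with EC50 at or below 10 µM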;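 note: intact quenched peptide substrate alone read at 355 nm excitation and 520 nm emission; signal is fluorescence gain from T0 to T4 after four hours at room temperature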
* marks the source's active call; other numbers are inactive results; i = inactive; nt = no result shown. Only some compounds are listed: those with a hit (about 4.6% of all), similar ones and a draw of the others.

SMILES	FAS-TE inh	GRIN3A LBD mod	ADAM10 inh	ADAM17 inh	proKLK7 act	proKLK7 act conf	EDANS interfere	others
CC(C)c1cccc(-c2csc(C(O)c3ccc(F)cc3)n2)c1 (stereo unspecified)	20	nt	6	7	0	nt	nt
O=S1(=O)CC2c3ccccc3CN2CN1Cc1ccccc1 (stereo unspecified)	nt	nt	-11	-6	0	nt	nt
CN(C)CC(=O)Nc1cc(C(F)(F)F)ccc1Cl	3	0	-4	-5	0	nt	nt
Cc1nc(-c2ccc(NC(=O)c3ccccc3)cc2)cs1	3	-10	-6	1	0	nt	nt
COc1ccc2ccccc2c1C=NNC(=O)c1cc(-c2ccc(C)cc2)n[nH]1	nt	nt	-40	-20	41*	-23	-18
O=C1Nc2ccc(S(=O)(=O)NCc3ccccn3)c3cccc1c23	-8	-6	i	i	16*	72*	72*
O=C(Nc1ccc2ccccc2c1)c1cnccn1	-6	-12	-5	-4	0	nt	nt
CC(C)(C)OC(=O)NC(Cc1ccccc1)C1CC(C#N)C(=O)O1 (stereo unspecified)	nt	nt	-1	-5	nt	nt	nt
O=C(O)CCC(=O)N1CCN(c2nc(-c3ccccc3)c3ccccc3n2)CC1	-8	2	-443	-183	32*	8	8.6*
CCOC(=O)CNC(=O)N(C)[C@H]1C[C@H]2c3[nH]c4ccccc4c3CCN2C(=O)[C@H]1[C@H](C)O	-5	nt	i	i	73*	11	9.8*
COc1cc(C2Nc3ccccc3C(=O)N2NS(C)(=O)=O)ccc1O (stereo unspecified)	-2	1	-485	-222	27*	5	6.8*
C=CCO[C@H]1CN(C(=O)OC)[C@@H](c2ccccc2Br)C[C@H]1OCC=C	nt	nt	-10	-6	1	nt	nt
O=C(Nc1ccc(NC(=O)c2ccccc2Cl)c(Cl)c1)c1ccccn1	nt	nt	7	-24	nt	nt	nt
O=C(N/N=C/c1cc2c(cc1Br)OCO2)c1c[nH]c2ccccc12	19	15*	-1	1	15*	0	1
Nc1ccc2nc3n(c(=O)c2c1)CCC3	-13	2	i	-357	17*	10	12*
COC(=O)c1c(N)n(CCCN2CCOCC2)c2nc3ccccc3nc12	-8	0	i	i	43*	75*	80*
COc1ccc(CCN2CC(C(=O)NCCc3cccc(F)c3)CCC2=O)cc1 (stereo unspecified)	-7	-1	12	-1	0	nt	nt
CCOC(=O)c1cc(N2CCCCC2)nc2ccccc12	14	2	-214	-54	17*	3	4.9*
CCn1c2ccccc2c2cc(NC(=O)COC(=O)c3cc(F)cc(F)c3)ccc21	nt	nt	1	-1	0	nt	nt
Cc1ccc(N2CC(=O)N(NC(=O)c3sc4nc(C)cc(C)c4c3N)CC2=O)cc1	-3	0	i	-326	86*	23*	21*
CCOC(=O)c1c(NC(=O)COC(=O)c2nccnc2N)sc(C(=O)N(C)C)c1C	-4	1	i	-150	43*	42*	46*
COc1ccc(C2C(C(=O)Nc3cc(OC)ccc3OC)CCC(=O)N2c2ccc(OC)cc2)cc1 (stereo unspecified)	nt	nt	-6	3	0	nt	nt
CCN(CC)S(=O)(=O)c1cccc2cc(C(=O)O)c(O)cc12	2	4	-122	-40	22*	74*	73*
COc1ccc(S(=O)(=O)N(CCc2ccccc2)CC(=O)N/N=C/c2ccc3c(c2)OCO3)cc1	26	-8	8	0	0	nt	nt
O=C(COc1cccc(OC(F)F)c1)Nc1ccc(SC(F)F)cc1	29	0	14	6	0	nt	nt
SMILES	FAS-TE inh	GRIN3A LBD mod	ADAM10 inh	ADAM17 inh	proKLK7 act	proKLK7 act conf	EDANS interfere	others
Cc1cc(C)c(C#N)c(SCC(=O)Nc2cc(C)on2)n1	0	0	-205	-50	16*	102*	109*
C[C@H](O)[C@@H]1CN2CCc3c([nH]c4ccccc34)[C@@H]2C[C@@H]1N(C)C(=O)Nc1ccc(F)cc1	-6	nt	-218	-60	16*	3	2
Cc1ccc2oc(-c3cccc(N)c3)nc2c1	-1	-11	i	-198	12	nt	nt
N#Cc1nc(-c2cccs2)oc1NCCCN1CCOCC1	-10	2	i	i	42*	78*	78*
Cc1ccc2c(c1)S/C(=C\c1cccc[n+]1C)N2CCO	-7	2	8	-2	0	nt	nt
CC[C@H](C)[C@H](NC(=O)CNC(=O)COc1cc2c(c3oc(=O)cc(C)c13)CCC(C)(C)O2)C(=O)O	-4	-1	i	i	50*	-1	-18
Cc1ccc(C(=O)OCC(=O)NCc2ccco2)cc1S(=O)(=O)N1CCOCC1	-6	1	-11	-1	0	nt	nt
CCN1CCN(c2cc(C)c3cc(NC(=S)N4CC(C)CC(C)C4)ccc3n2)CC1 (stereo unspecified)	-2	1	i	-188	14*	2	4
COc1cc(/C=N/NC(=O)c2c(C)nc3ccc(Cl)cn23)cc(OC)c1OC	-5	0	-106	-40	36*	19*	14*	EDANS interf=i
CN(CCc1ccccc1)C(=O)c1ccc2c(c1)ncn2C1CCCCC1	nt	nt	-10	2	0	nt	nt
COc1ccc(N=c2oc3cc(O)ccc3cc2C(=O)NCC2CCCO2)c(OC)c1 (stereo unspecified)	-8	-30	i	i	20*	13*	17*
CCOC(=O)CC[C@@H]1CC[C@]2(CCCN(C(=O)c3ccc4ccccc4n3)C2)O1	nt	nt	-8	-5	0	nt	nt
